The record followed here is PubChem BioAssay.

Assay [1] deals with Human papillomavirus type 1a protein E7 (residues 44-93). As to the kind of experiment: HPV1a E7 fragment binders on microarrays, primary screen, biochemical, small-molecule microarray, residues 44-93, 635 nm fluorescence (AID 1108).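 Further: E7 fragment applied at 1 µg/mL in TBST for 1 h at 4 C; score combines spot fluorescence with its signal to noise ratio.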 Conditions: small-molecule microarray binding, fluorescence 635 nm; higher = more signal.
The nature of assay [2]: modulators of HCV replicon luciferase signal, primary screen, HCV replication inhibitor project, Huh7 cells, luciferase reporter (AID 1109).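 Further: huh7 hepatoma cells harbouring a luciferase neomycin HCV replicon reporter; luciferase luminescence as measure of HCV replicon replication; test concentration not given here.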 Conditions: 48 h, higher = more signal.
The target of assay [3] is Left-right determination factor 2 (Homo sapiens) (UniProt O00292). As to the kind of experiment: LEFTY2 binders on small-molecule microarrays, primary screen, biochemical, small-molecule microarray, 635 nm fluorescence scan (AID 1110). Conditions: LEFTY2 binding, higher = more signal.
Assay [4] deals with Calmodulin-1 (Homo sapiens) (UniProt P0DP23). Nature of the assay: CALM1 binders on microarrays, EGTA buffer, profiling panel, biochemical, small-molecule microarray, Cy5-labelled CALM1 (AID 1111).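 Further: labelled calmodulin applied in Tris saline Tween buffer holding calcium plus EGTA and DTT.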 Conditions: Cy5-CALM1 binding fluorescence, higher = more signal.
Assay [5] shares this target. Nature of the assay: calcium-bound CALM1 binders on microarrays, profiling panel, artefact control for SMM control-protein annotation, biochemical, small-molecule microarray, Cy5-labelled CALM1, plus calcium (AID 1112).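 Further: score merges spot fluorescence with signal to noise from triplicate slides.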 Conditions: Cy5-CALM1 binding fluorescence, higher = more signal.
Assay [6] can be described thus: small-molecule microarray binders of probe aWnt5a, primary screen, biochemical, biotinylated probe, 635/667 nm fluorescence (AID 1113).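 Further: score merges 667 nm fluorescence intensity with signal-to-noise per printed feature.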 Conditions: higher = more signal.
A short description of assay [7]: small-molecule microarray binders of probe aShh, primary screen, biochemical, biotinylated probe, 635/667 nm fluorescence (AID 1114).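 Further: probe is biotin-labelled aShh protein from a stem cell growth factor screen; measures binding of labelled protein to compounds printed on the slide; score merges feature fluorescence at 667 nm with signal-to-noise.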 Conditions: higher = more signal.
Assay [8] in a line: small-molecule microarray binders of probe aNog, primary screen, biochemical, biotinylated probe, 635/667 nm fluorescence (AID 1115).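 Further: probe is biotinylated aNog protein used at 0.15 µg/mL for 1 h at 4 C; z-score combines 667 nm fluorescence of each spot with its signal to noise.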 Conditions: higher = more signal.
Assay [9] has as its target Torsin-1A-interacting protein 1 (Homo sapiens) (UniProt Q5JTV8). As to the kind of experiment: LAP1 binders from COS7 cell lysate, primary screen, small-molecule microarray, 635/667 nm fluorescence (AID 1116). Conditions: COS7-hLAP1 lysate binding, 635 nm fluorescence, higher = more signal.
Assay [10] concerns the target Alpha-bungarotoxin (Bungarus multicinctus) (UniProt P60615). As to the kind of experiment: alpha-bungarotoxin binders on microarray, profiling panel, artefact control for SMM control protein annotation, biochemical, small-molecule microarray, Alexa647 label, 635/667 nm fluorescence (AID 1117). Conditions: alpha-BTX-A647 binding fluorescence, higher = more signal.
The target of another assay is Albumin (Bos taurus) (UniProt P02769). Nature of the assay: bovine serum albumin binders on microarray, profiling panel, artefact control for SMM control protein annotation, biochemical, small-molecule microarray, Alexa647 label, 635/667 nm fluorescence (AID 1118).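 Further: score merges 667 nm emission intensity and signal-to-noise per printed compound spot.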 Conditions: BSA-A647 binding, fluorescence 635 nm, higher = more signal.
Assay [11] can be described thus: small-molecule microarray binders of probe aXIP, primary screen, biochemical, NeuroSMM set, 635/667 nm fluorescence (AID 1119).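 Further: probe is the protein aXip251-270 applied at 1 µg/mL to compound-printed slides; binding of probe to printed compounds measured as 667 nm fluorescence plus signal to noise.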 Conditions: higher = more signal, called active from +8 up or from −8 down.
Assay [12] is described as follows: small-molecule binders of probe aNOTCH3, primary screen, biochemical, small-molecule microarray, 635/667 nm fluorescence (AID 1120).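 Further: probe is a biotin-tagged antibody raised against NOTCH3 rather than NOTCH3 protein; score merges spot fluorescence near 667 nm with spot signal to noise.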 Conditions: higher = more signal.
Assay [13] can be described thus: small-molecule binders of probe aNOTCH2, primary screen, biochemical, small-molecule microarray, 635/667 nm fluorescence (AID 1121).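 Further: score merges feature fluorescence read at 667 nm with its signal to noise.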 Conditions: higher = more signal.
Assay [14] addresses Carbonic anhydrase 2 (Homo sapiens) (UniProt P00918). As to the kind of experiment: CAII small-molecule binders, profiling panel, biochemical, small-molecule microarray, Alexa647-labelled CAII (AID 1122). Conditions: CAII-A647 binding fluorescence, higher = more signal.
A short description of assay [15]: COS7 lysate on small-molecule microarray, probe aHis, 635 nm (AID 1123).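 Further: z-score combines 667nm fluorescence intensity with signal-to-noise per printed compound spot.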 Conditions: COS7 cell lysate, fluorescence, higher = more signal.
A short description of assay [16]: compound binding in COS7 lysate, probe aLAP1, primary screen, cell lysate, small-molecule microarray (AID 1124).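 Further: lysate comes from COS7 cells expressing LAP1 and is applied at 0.3 µg/mL; score merges spot fluorescence near 667 nm with signal-to-noise over triplicate slides.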 Conditions: probe aLAP1, fluorescence, higher = more signal.
A further assay has as its system Sam68 (KHDRBS1). As to the kind of experiment: Sam68 small-molecule binders, primary screen, biochemical, small-molecule microarray, 635 nm fluorescence (AID 1125).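 Further: score merges 667 nm channel intensity with signal to noise over triplicate slides.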 Conditions: small-molecule microarray binding, higher = more signal.
Assay [17] relates to Chordin-like protein 2 (CHRDL2). Nature of the assay: CHRDL2 small-molecule binders, primary screen, biochemical, small-molecule microarray, 635 nm fluorescence (AID 1126).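 Further: printed compound slides probed with Chrdl2 protein at 4 µg/mL for 1 h at 4 C; score merges 667 nm emission intensity with signal to noise over three replicate slides.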 Conditions: small-molecule microarray binding, fluorescence 635 nm; higher = more signal.
For assay [18], the target named is Concanavalin-A (Canavalia ensiformis) (UniProt P02866). Nature of the assay: ConA small-molecule binders, primary screen, artefact control for SMM control protein annotation, biochemical, small-molecule microarray, Alexa647 label, 635 nm (AID 1127).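 Further: z combines 667 nm emission intensity with signal-to-noise across three replicate slides.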 Conditions: ConA-A647 binding fluorescence, higher = more signal.

The source made the active and inactive calls.

Chain of Torsin-1A-interacting protein 1 (Homo sapiens) (Q5JTV8 whole entry, looked up): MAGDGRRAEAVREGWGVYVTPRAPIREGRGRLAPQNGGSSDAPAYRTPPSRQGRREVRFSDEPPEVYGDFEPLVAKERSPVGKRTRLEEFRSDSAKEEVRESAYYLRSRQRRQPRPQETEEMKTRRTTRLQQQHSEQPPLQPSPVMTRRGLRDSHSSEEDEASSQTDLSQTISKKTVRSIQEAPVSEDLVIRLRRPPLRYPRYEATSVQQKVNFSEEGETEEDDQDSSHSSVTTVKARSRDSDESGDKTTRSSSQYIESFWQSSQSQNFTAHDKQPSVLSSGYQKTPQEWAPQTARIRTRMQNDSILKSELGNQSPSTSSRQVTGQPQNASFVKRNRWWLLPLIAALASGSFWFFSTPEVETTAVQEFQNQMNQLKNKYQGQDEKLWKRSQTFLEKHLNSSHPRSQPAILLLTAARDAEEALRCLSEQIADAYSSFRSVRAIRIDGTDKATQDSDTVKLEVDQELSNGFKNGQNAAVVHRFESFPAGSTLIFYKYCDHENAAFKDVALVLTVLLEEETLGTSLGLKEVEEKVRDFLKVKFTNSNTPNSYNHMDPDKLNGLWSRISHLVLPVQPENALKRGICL
Chain of Albumin (Bos taurus) (P02769 whole entry, looked up): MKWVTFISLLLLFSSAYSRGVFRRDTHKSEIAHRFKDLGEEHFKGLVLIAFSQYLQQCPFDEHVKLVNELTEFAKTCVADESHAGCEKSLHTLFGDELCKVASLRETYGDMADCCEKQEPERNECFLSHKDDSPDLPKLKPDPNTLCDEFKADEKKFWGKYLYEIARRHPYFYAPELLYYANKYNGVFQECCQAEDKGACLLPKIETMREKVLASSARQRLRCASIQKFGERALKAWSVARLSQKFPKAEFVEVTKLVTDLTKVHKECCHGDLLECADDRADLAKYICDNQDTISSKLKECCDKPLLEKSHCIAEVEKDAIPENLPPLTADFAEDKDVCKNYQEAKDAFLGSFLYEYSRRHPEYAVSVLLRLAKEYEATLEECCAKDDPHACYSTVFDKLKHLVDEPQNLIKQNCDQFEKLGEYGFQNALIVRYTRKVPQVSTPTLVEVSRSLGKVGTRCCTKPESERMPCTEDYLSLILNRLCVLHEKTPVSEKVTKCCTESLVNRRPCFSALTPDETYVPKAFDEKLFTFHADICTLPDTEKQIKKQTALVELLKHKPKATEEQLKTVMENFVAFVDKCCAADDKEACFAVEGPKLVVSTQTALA
Chain of Left-right determination factor 2 (Homo sapiens) (O00292 whole entry, looked up): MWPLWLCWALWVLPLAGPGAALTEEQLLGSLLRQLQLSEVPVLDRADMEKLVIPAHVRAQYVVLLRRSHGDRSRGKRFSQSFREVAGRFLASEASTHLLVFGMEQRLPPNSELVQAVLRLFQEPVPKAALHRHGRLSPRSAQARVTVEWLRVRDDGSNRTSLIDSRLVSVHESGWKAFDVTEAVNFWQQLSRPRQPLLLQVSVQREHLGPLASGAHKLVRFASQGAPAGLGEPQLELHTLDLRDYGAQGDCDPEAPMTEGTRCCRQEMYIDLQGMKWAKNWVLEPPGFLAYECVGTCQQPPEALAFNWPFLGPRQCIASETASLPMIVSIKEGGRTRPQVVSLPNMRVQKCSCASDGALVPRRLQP
Chain of Alpha-bungarotoxin (Bungarus multicinctus) (P60615 whole entry, looked up): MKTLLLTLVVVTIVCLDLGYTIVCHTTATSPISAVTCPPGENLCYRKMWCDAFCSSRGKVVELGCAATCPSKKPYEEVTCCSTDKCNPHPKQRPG
Chain of Concanavalin-A (Canavalia ensiformis) (P02866 whole entry, looked up): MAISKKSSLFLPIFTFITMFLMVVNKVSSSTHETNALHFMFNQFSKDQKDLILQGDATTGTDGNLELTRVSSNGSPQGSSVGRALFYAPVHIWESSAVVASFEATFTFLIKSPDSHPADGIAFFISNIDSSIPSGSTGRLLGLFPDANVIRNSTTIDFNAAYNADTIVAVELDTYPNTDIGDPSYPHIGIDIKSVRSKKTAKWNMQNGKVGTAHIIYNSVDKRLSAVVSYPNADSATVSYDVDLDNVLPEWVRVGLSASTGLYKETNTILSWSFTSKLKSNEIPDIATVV

With `O=C1C2C=CC(C(O)COCc3ccccc3)N(Nc3ccc([N+](=O)[O-])cc3)C2C(=O)N1c1ccccc1` (stereo not given), the composite z-score in assay [1] is 1.44; in [3], 0.308; in [4], 0.823; in assay [5], -0.432; in [6], 0.0317; in assay [7] it was 0.213. Further, the composite z-score in [8] was 0.525; in assay [9] it was 0.548; in assay [10], 1.31; in the assay with Albumin (Bos taurus), 0.734; in assay [12] it was 0.271; in [13], 0.0449. The composite z-score turned out to be 0.766 in [14]; 2.9 in assay [15]; 0.143 in assay [16]; 1.31 in the assay with Sam68 (KHDRBS1); 0.412 in assay [17]; 0.519 in [18]. For the same compound, the z-score in assay [2] was -1.36. Also, in assay [11], the composite Z-score was 0.845 (inactive).
Consider `O=C(O)[C@H]1C[C@H]2C(=O)N3CCC[C@H]3C(=O)N2[C@H]1c1ccc(O)cc1`, for which the composite z-score in [1] is -0.124; in assay [3], -2.21; in assay [4], -0.342; in [5], 0.123; in [6], -0.202; in [7], -0.348. Besides, the composite z-score was -0.216 in [8]; 0.319 in assay [9]; -1.55 in assay [10]; -2.04 in the assay with Albumin (Bos taurus); -0.368 in assay [12]; -0.176 in assay [13]. The composite z-score in assay [14] was 0.545; in assay [15], 0.193; in assay [16], 0.107; with Sam68 (KHDRBS1), -0.132; in assay [17], -1.49; in assay [18], 0.298. In [2], this compound came in with a z-score of 0.253. Besides, the composite Z-score in [11] was 0.0047 (inactive).
Turning to `C#CCN1[C@@H](Cc2ccc(O)cc2)C(=O)O[C@H](Cc2ccccc2)[C@@H]1/C=C/C1CC1`, the composite z-score in [1] was -0.513; in assay [3], 0.207; in [4], -0.458; in [5] it was -0.587; in assay [6] it was -0.18; in assay [7] it was 0.163. Also, the composite z-score in [8] is -0.113; in assay [9] it was -0.188; in assay [10], 0.0577; with Albumin (Bos taurus), -0.545; in [12] it was 0.14; in assay [13], -0.14. For the same compound, the composite z-score is 0.117 in assay [14]; -0.225 in assay [15]; 0.472 in assay [16]; -0.329 with Sam68 (KHDRBS1); 0.498 in [17]; -0.457 in assay [18]. Moreover, the z-score in assay [2] was -3.22. In addition, in assay [11], the composite Z-score is 0.228 (inactive).
As for `CC(C)NC(=O)[C@@H]1c2ccccc2C(=O)N(C(C)C)[C@H]1c1ccc(CO)cc1`, the composite z-score in assay [1] is 1.42; in [3], -0.597; in [4], -0.639; in [5] it was -0.128; in [6] it was -0.228; in [7], -0.291. Further, the composite z-score in [8] was -0.196; in assay [9], 1.69; in [10] it was -0.558; with Albumin (Bos taurus) it was -0.163; in assay [12] it was -0.215; in assay [13], -0.179. In addition, the composite z-score in [14] is 0.644; in [15], 2.97; in assay [16], 0.338; in the assay with Sam68 (KHDRBS1), 0.637; in assay [17] it was -1.38; in assay [18] it was 0.185. Further, the z-score in [2] is -0.152. Besides, the composite Z-score in assay [11] is -0.174 (inactive).
Consider `COC(=O)c1c(CC[C@@H](CO)NC(=O)N[C@@H](Cc2ccccc2)Cn2cc(-c3ccccn3)nn2)oc(C(=O)N2CCOCC2)c1C(=O)OC`, for which the composite z-score in [1] was -0.593; in assay [3], 0.0348; in assay [4], -0.194; in assay [5], 0.0715; in [6], -0.204; in assay [7], 0.0796. Besides, the composite z-score in assay [8] was 0.151; in [9] it was 0.167; in [10] it was 0.0762; with Albumin (Bos taurus), 0.15; in [12], 0.0562; in assay [13], -0.0928. The composite z-score in [14] is 0.696; in assay [15] it was 0.0795; in [16], -0.425; with Sam68 (KHDRBS1), -0.23; in [17], -0.488; in assay [18], -0.376. The same compound gave a z-score in [2] of 0.209. Also, the composite Z-score in assay [11] is 0.255 (inactive).
With `O=C1O[C@@H](c2ccccc2)[C@@H](c2ccccc2)N2[C@@H](c3ccc(OCCO)cc3)[C@]3(C(=O)Nc4ccc(C#CC5=CCCCC5)cc43)[C@@H](C(=O)N3CCCCCCC3)[C@H]12`, the composite z-score was 1.45 in [1]; 1.59 in [3]; 2.33 in [4]; 1.14 in assay [5]; 1.21 in assay [6]; 2.92 in assay [7]. For the same compound, the composite z-score in assay [8] is 3.02; in assay [9], 4.33; in assay [10], 2.54; with Albumin (Bos taurus), 0.425; in assay [12], 1.87; in assay [13] it was 0.988. In addition, the composite z-score amounted to 0.776 in [14]; 3.59 in [15]; 1.6 in [16]; 1.28 in the assay with Sam68 (KHDRBS1); 1.42 in assay [17]; 1.13 in [18]. Besides, the z-score in assay [2] is -1.58. In assay [11], the composite Z-score was 4.13 (inactive).
